# Source: PubChem BioAssay (Tox21)
# Records with an inconclusive call do not appear. Where a call stands in place of a potency, no number is given. Where a structure was tested more than once in an assay, its records may differ in their call. Active and inactive are the calls of the source. Calls follow the shape of the full dose curve.
# Experiment: qHTS assay to identify small molecule agonists of the endoplasmic reticulum stress response signaling pathway - cell viability counter screen (AID 1159517); also: nearly all actives have a fitted effect of over 50% in size
# Details: ESRE-bla HeLa viability, CellTiter-Glo luminescence, 5 h; series mostly up to 61 µM
# Excerpt: U.S. Tox21 Program National Center for Advancing Translational Sciences [NCATS] NIH Chemical Genomics Center [NCGC] U.S. Environmental Protection Agency [EPA] National Institutes of Environmental Health Sciences [NIEHS] National Toxicology Program [NTP] U.S. Food and Drug Administration [FDA] Tox21 Assay Overview: Endoplasmic Reticulum (ER) plays an important role in cellular signaling, protein folding/maturation, stress response, lipid biosynthesis, calcium storage and release etc. Under stress conditions, proteins in ER misfold or unfold, and leading to the expression of ER stress responsive genes. ER stress has been associated with a variety of pathophysiological conditions such as cancer, inflammation, neurodegenerative diseases, diabetes, ischemic heart disease etc. To identify the compounds that induce ER stress response, an ER stress reporter cell line, CellSensor ESRE-bla HeLa (Life Technologies, Carlsbad, CA) containing a beta-lactamase reporter gene under control of the Endoplasmic reticulum Stress Response Element (ESRE) was used to screen Tox21 10K compound library. The cytotoxicity of the Tox21 compound library against the ESRE-bla HeLa cell line was tested in parallel by measuring cell viability using the CellTiter-Glo assay in the same wells.
# Tox21 Assay Protocol Summary: ESRE-bla HeLa cells were dispensed at 1,500 cells/6 uL of assay medium per well into black wall/clear-bottom 1536-well plates using a Multidrop Combi (ThermoFisher Scientific, Waltham, MA) dispenser. After the assay plates were incubated at 37 C and 5% CO2 for an overnight, 23 nL of compounds dissolved in DMSO, positive controls or DMSO only was transferred to the assay plate by a Pintool station (Kalypsys, San Diego, CA). The assay plates were incubated at 37 C and 5% CO2 for 5 hr. One uL of LiveBLAzer B/G FRET substrate (Life Technologies) was added using a FRD (Flying Reagent Dispenser, Aurora Discovery, San Diego, CA) and the plates were incubated at room temperature for 2 hr. Fluorescence intensity (405 nm excitation, 460 nm and 530 nm emissions) was measured using an Envision plate reader (PerkinElmer, Shelton, CT). For cytotoxicity, 4 ul/well of CellTiter-Glo reagent was added into the assay plates using an FRD. After 30 min incubation at room temperature, the luminescence intensity was measured using a ViewLux plate reader (PerkinElmer).
# Potency is read from the fitted curve at half-maximal effect.
row,SMILES,Potency
1,COc1ccc2nc(N)sc2c1,inactive
2,C=C1C[C@H]2[C@@H]3C=C(C)C4=CC(=O)CC[C@]4(C)[C@H]3CC[C@]2(C)[C@@]1(OC(C)=O)C(C)=O,inactive
3,Nc1cc([N+](=O)[O-])ccc1C(=O)O,inactive
4,C[C@]12CC[C@@H]3c4ccc(O)cc4CC[C@H]3[C@@H]1CC[C@@H]2O,inactive
5,O=Cc1ccccc1C=O,inactive
6,O=C1OC2(c3ccccc31)c1cc(I)c(O)c(I)c1Oc1c2cc(I)c(O)c1I,inactive
7,Nc1ccc(N)c(Cl)c1,inactive
8,C/C=C/C(=O)N(CC)c1ccccc1C,inactive
9,O=C1CCc2ccccc2O1,inactive
10,NCCS(=O)(=O)O,inactive
11,CC1=CC(C)(C)Nc2ccccc21,inactive
12,C[C@]12CC[C@@H]3c4ccc(O)cc4CC[C@H]3[C@@H]1CC[C@H]2O,inactive
13,C=CCNCC=C,inactive
14,O=[Se](O)O,inactive
15,[O-]/[N+](=N\O)c1ccccc1,inactive
16,CC[C@]12CCCN3CCc4c(n(c5ccccc45)[C@@](O)(C(=O)OC)C1)[C@@H]32,inactive
17,O=C(O)CCCCCCCCCCCC(=O)O,inactive
18,CC1(C)NC(=O)N(c2ccc([N+](=O)[O-])c(C(F)(F)F)c2)C1=O,inactive
19,CC(C)(C)c1cccc(C(C)(C)C)c1O,inactive
20,CCCCCCCC/C=C\CCCCCCCC(=O)O,inactive

row,SMILES,Potency
1,O=C(O)c1cc(=O)[nH]c(=O)[nH]1,inactive
2,C[N+](C)(C)CCO,inactive
3,CCCCCC=O,inactive
4,OC[C@H]1O[C@@H]2O[C@H]3[C@H](O)[C@@H](O)[C@@H](O[C@H]4[C@H](O)[C@@H](O)[C@@H](O[C@H]5[C@H](O)[C@@H](O)[C@@H](O[C@H]6[C@H](O)[C@@H](O)[C@@H](O[C@H]7[C@H](O)[C@@H](O)[C@@H](O[C@H]1[C@H](O)[C@H]2O)O[C@@H]7CO)O[C@@H]6CO)O[C@@H]5CO)O[C@@H]4CO)O[C@@H]3CO,inactive
5,CCc1cccc2c3c([nH]c12)C(CC)(CC(=O)O)OCC3 (stereo not given),inactive
6,C=C[C@H]1CN2CC[C@H]1C[C@@H]2[C@@H](O)c1ccnc2ccc(OC)cc12,inactive
7,CC1(C)OC(=O)NC1=O,inactive
8,C=CN1CCCC1=O,inactive
9,O=C(O)COCCN1CCN(C(c2ccccc2)c2ccc(Cl)cc2)CC1 (stereo not given),inactive
10,CN(Cc1cnc2nc(N)nc(N)c2n1)c1ccc(C(=O)N[C@@H](CCC(=O)O)C(=O)O)cc1,inactive
11,O=C(O)c1ccc(O)cc1,inactive
12,C=CCCCCCCCCCC,inactive
13,CC(C)=CCO,inactive
14,CC/C(=C(/CC)c1ccc(O)cc1)c1ccc(O)cc1,54.9 µM (active) and inactive
15,Cc1cccc(Nc2ccccc2C(=O)O)c1C,inactive
16,C=CCOC(=O)C(=C)C,inactive
17,CC(=O)Oc1c(C)c(C)c2c(c1C)CC[C@@](C)(CCC[C@H](C)CCC[C@H](C)CCCC(C)C)O2,inactive
18,CC(=O)[C@H]1CC[C@H]2[C@@H]3CC=C4C[C@@H](O)CC[C@]4(C)[C@H]3CC[C@]12C,inactive
19,CN1CCOCC1,inactive
20,O=C(CCCN1CCC(O)(c2ccc(Cl)cc2)CC1)c1ccc(F)cc1,inactive
